# Test results reported in PubChem BioAssay (NCATS).
# Inconclusive results are not listed. Activity calls are given as the source filed them. The call rests on the fitted dose curve; in most records, active means well fitted cell-killing curve with a large enough effect; inconclusive means small, poorly fitted or top-dose-only effect; inactive means flat fitted curve, though single readings scatter.
# Test: J3T Cancer Cell Toxicity qHTS against the NCATS CANVASS Library (AID 1347371);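 on activity change, negative = cytotoxicity: J3T is a canine glioma cancer cell line seeded at 500 cells per well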
# Conditions: J3T dog glioma viability, ATP luminescence, 72 h; series mostly up to 46.1 µM; activity change, negative = cytotoxicity: at the top concentration
# Description: Natural products and their derivatives continue to be wellsprings of nascent therapeutic potential. However, many laboratories have limited resources for biological evaluation, leaving their previously isolated or synthesized compounds largely or completely untested. To address this issue, the Canvass library of natural products was assembled (https://tripod.nih.gov/canvass), in collaboration with academic and industry researchers, for quantitative high-throughput screening (qHTS) across a diverse set of cell-based and biochemical assays. The pure (>85% purity by liquid chromatography/mass spectrometry [LC/MS]) Canvass library of 346 natural products were submitted by 45 academic laboratories and companies around the world. We collected pure natural products to circumvent deconvolution and structure elucidation due to time and resource limitations. The library was formatted into 1536-well plates and evaluated in 50 qHTS (in an 11-pnt concentration series) bioassays with broad scope of disease-relevant mechanisms. The resulting data set from 50 different assays was then systematically analyzed to identify overall trends and specific natural products with interesting biological activities. Reported herein are the results of each individual qHTS and their corresponding assay protocol. This assay uses ATP (luminescence) content to measure the cytotoxiciy of compounds on J3T dog glioma cancer cell line. National Center for Advancing Translational Sciences (NCATS), Rockville, MD National Institute of Health (NIH), Bethesda, Maryland
# Cancer Cell Toxicity qHTS protocol: for cell lines G06, J3T, and SDT. 1. In a 1536 well, tissue culture treated white solid bottom plates (Corning 7494), 5 uL of J3T cell solution (final concentration of 500 cells / well) was dispensed using the Multidrop Combi dispenser (Thermo Fisher Scientific) into columns 2, 3, 5-48. 2. Control and Compounds were pin transferred (~23nL volume) to the assay plates via Wako Pin-tool (Wako Automation, Richmond VA) equipped with a 1536 pin head. The compounds were transferred to columns 5-48 resulting in a final concentration ranging from 0.17nM to 103uM. Dose response titration of Bortezomib was pin transferred into column 2 (1mM; 1:2 dilution; 16 points) resulting to a final concentration range of 0.1nM - 4.6uM. 3. The assay plates were further incubated in the at 37C, 5% CO2, 95% Rh for 72 hr. 4. After incubation, 3 uL of CellTiterGlo reagent (Promega) was added to the assay plates (column 1-48, rows 1-32) and centrifuged for 15 sec at 1000 rpm to remove bubbles. 5. Luminescence signal was acquired via the ViewLux plate reader (PerkinElmer) using a clear emission filter, 2 sec exposure, and 1x binning settings.
# On the % scale 0 is the no-effect control and ±100 the full control effect; potency means the concentration at half of the fitted maximal effect.
SMILES,"activity change, negative = cytotoxicity",outcome,Potency
C[C@]12CC(O)C3[C@@H](CCC4C[C@@H](O)CC[C@@]43CO)[C@@]1(O)CCC2C1=CC(=O)OC1 (stereo partly drawn),-0.114% (inactive),,
C/C=C1/CN2CC[C@]34C(=Nc5ccccc53)[C@@H]2C[C@@H]1[C@H]4C(=O)OC,,inactive [at 91.4 µM],
COC(=O)C1=C2Nc3ccccc3[C@@]23CCN2CC(C(C)=O)C1C[C@H]23 (stereo partly drawn),-3.64% (inactive),,
NCCc1ccccc1,1.49% (inactive),,
CCC(=O)CCCCC[C@@H]1NC(=O)[C@H]2CCCCN2C(=O)[C@H]([C@@H](C)CC)NC(=O)[C@H](Cc2cn(OC)c3ccccc23)NC1=O,,,5.9 µM (active)
COc1ccc2c3c([nH]c2c1)C(C)=NCC3,3.88% (inactive),,
c1ccc2c3c([nH]c2c1)CNCC3,-11.8% (inactive),,
CC=C1CN(C=O)[C@H]2C[C@@H]1[C@@H](C(=O)OC)[C@@]13CCOC21Nc1ccccc13 (stereo partly drawn),-17.3% (inactive),,
CO[C@H](c1ccccc1)[C@H]1NC(=O)C(C)NC(=O)C(C[C@@H](C)CO)N(C)C(=O)[C@@H](C(O)c2cn(C(C)(C)C3CO3)c3ccccc23)NC(=O)C(C(C)C=C(C)C)NC(=O)C(CC(C)C)N(C)C(=O)C(C(C)C)NC1=O (stereo partly drawn),-1.85% [at 27.5 µM] (inactive),,
CC(=O)N[C@H]1CCN2CCC[C@H]12,5.72% [at 103 µM] (inactive),,
CN1C(=O)[C@]23CC4C(C)(C)[C@@]5(C[C@@]41CN2CC[C@@]3(C)O)C(=O)Nc1c5ccc2c1OC=CC(C)(C)O2 (stereo partly drawn),-17.6% (inactive),,
C[C@@H]1CC[C@@H](c2ccoc2)N2C[C@@]3(CC[C@@H]12)CS[C@@]1(CC[C@H]2[C@H](C)CC[C@@H](c4ccoc4)N2[C@@H]1O)C3,,,9.35 µM (active)
CN(C)Cc1c[nH]c2ccccc12,2.5% (inactive),,
CCCC[C@@H]1CC[C@H]2CCCC(CCC)N12 (stereo partly drawn),-6.6% (inactive),,
CNCCc1ccc(O)cc1,,inactive,
CC1=CC2CC[C@@H]3[C@@H](C)C[C@H](C)[C@@H](C1)N23 (stereo partly drawn),3.51% (inactive),,
CO[C@@H](/C=C/CC/C=C/C(=O)O)[C@@H](O)[C@H](C)[C@@H](O)/C(C)=C/[C@H](C)C(=O)CCCC1CC(=O)NC(=O)C1,2.12% (inactive),,
CCC[C@H]1CC[C@H]2[C@H](C)CCC[C@H]2N1,1.39% (inactive),,
CNCCc1ccccc1,-5.58% (inactive),,
CCN1C[C@]2(C)CC[C@@H](O)[C@]34C1[C@H](C[C@H]23)C12CCC(CC14)[C@](O)(CO)[C@H]2O (stereo partly drawn),,inactive,
CC1=CC(=O)C2=C(C)C[C@H](O)[C@@H]3[C@H](OC(=O)[C@@H]3C)[C@@H]12,1.69% (inactive),,
CC[N@@+]1([O-])C[C@]2(C)CC[C@@H](O)[C@@]34C5C[C@H]6CC[C@@]5(C(C[C@H]23)C41)[C@H](O)[C@@]6(O)CO (stereo partly drawn),1.77% (inactive),,
O=C(c1ccccc1O)c1[nH]c(Cl)c(Cl)c1-n1c(C(=O)c2ccccc2O)cc(Cl)c1Cl,,,2.96 µM (active)
CO[C@@H](/C=C/CC/C=C/C(=O)O)[C@@H](O)[C@H](C)/C=C(\C)[C@@H](O)[C@H](C)C(=O)CCCC1CC(=O)NC(=O)C1,-4.47% (inactive),,
CC[C@@H]1CN2CC[C@@]3(O)C(=Nc4cccc(OC)c43)[C@@H]2C[C@@H]1/C(=C\OC)C(=O)OC,14% (inactive),,
COc1ccc(C23Oc4cc(OC)cc(OC)c4[C@](O)([C@H](c4ccccc4)C2C(=O)NCCCCNC(=O)c2ccccc2)[C@@H]3O)cc1 (stereo partly drawn),3.88% (inactive),,
CCN1C[C@]2(C)CC[C@H](O)[C@]34C1C(C[C@H]23)[C@@]12CC[C@H](CC14)[C@](O)(COC(=O)c1ccc(OC)c(OC)c1)[C@H]2O (stereo partly drawn),-9.33% (inactive),,
CNCCc1c[nH]c2ccccc12,-2.51% (inactive),,
